Records with an inconclusive call do not appear. Calls of active or inactive are those of the source. Calls follow the shape of the dose curve; as a rule, active = well fitted inhibition curve with a large enough effect in the signal ratio in the repeat runs (not every such curve was filed as active); inconclusive = weak or mixed curves; inactive = flat fitted curve, though single readings scatter; the % refers to the signal ratio.

We go through one molecule from PubChem BioAssay (Tox21).
Potency is read from the fitted curve at half-maximal effect.

The nature of this assay: qHTS assay to identify small molecule antagonists of the TGF-beta/Smad signaling pathway (AID 1346924). The conditions noted are these: SBE-bla HEK293T, TGF-beta/Smad reporter, beta-lactamase ratio. The text has this:
U.S. Tox21 Program National Center for Advancing Translational Sciences [NCATS] NIH Chemical Genomics Center [NCGC] U.S. Environmental Protection Agency [EPA] National Institutes of Environmental Health Sciences [NIEHS] National Toxicology Program [NTP] U.S. Food and Drug Administration [FDA] Tox21 Assay Overview: Transforming growth factor beta (TGF-beta) superfamily consists of a large number of structurally related dimeric proteins that act as hormones or local mediators in regulating a wide range of biological functions. This superfamily includes TGF-betas themselves, the bone morphogenetic proteins (BMPs) and the activins. These ligands induce oligomerization of serine/threonine receptor kinases and phosphorylate the cytoplasmic signaling molecules of Smad protein family. CellSensor SBE-bla HEK 293T cell line (Life Technologies, Carlsbad, CA), responsive to TGF-beta was used to screen Tox21 10K compound library for identification of agonists/antagonists of the Smad signaling pathway. […]
Tox21 Assay Protocol Summary: SBE-bla HEK 293T cells were dispensed at 4,000/well in 5 uL of assay medium into black wall/clear-bottom 1536-well plates using a Multidrop Combi (ThermoFisher Scientific, Waltham, MA) dispenser. […] Fluorescence intensity (405 nm excitation, 460 nm and 530 nm emissions) was measured using an Envision plate reader (PerkinElmer, Shelton, CT).
For the molecule `CCCCCCCCCCCC[N+](C)(C)CCOc1ccccc1`, the Potency was 50.9 µM (active).
